From PubChem
USP28 inh – human USP28 deubiquitinase inhibition. Q96RU2. purified USP28, Ub-rhodamine cleavage fluorescence, 30 min. inhibition, % at 25 µM. hit rate 3% among 47,000. AID 1645857
OTUD3 block – human OTUD3 deubiquitinase inhibition | Q5T2D3 | purified OTUD3, Ub-rhodamine fluorescence, 2 h | inhibition, % at 25 µM | hit rate 0.7% among 47,000 | AID 1645858
Target sequence (Q5T2D3 whole entry, looked up): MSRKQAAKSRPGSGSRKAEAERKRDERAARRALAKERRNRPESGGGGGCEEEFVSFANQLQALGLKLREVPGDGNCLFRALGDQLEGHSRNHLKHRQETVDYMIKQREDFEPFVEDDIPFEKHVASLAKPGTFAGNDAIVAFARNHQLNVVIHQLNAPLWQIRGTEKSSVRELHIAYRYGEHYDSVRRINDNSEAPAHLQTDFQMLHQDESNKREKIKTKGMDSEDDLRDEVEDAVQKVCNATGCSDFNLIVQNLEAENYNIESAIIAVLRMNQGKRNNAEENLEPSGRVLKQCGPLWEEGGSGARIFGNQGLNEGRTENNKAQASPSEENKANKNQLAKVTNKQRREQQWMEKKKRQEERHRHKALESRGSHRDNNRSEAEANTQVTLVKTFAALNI
Active calls of the source: *. Hits are enriched below; roughly 3.3% of the tested compounds scored in any of these assays. Cut-off read from the data, not from the text of the source: active = inhibition above about 30%; inactive = the rest.

SMILES | USP28 inh | OTUD3 block
O=C(CCCN1CCc2ccccc2C1)c1ccc(F)cc1 | 0.4 | 1.5
Cc1ccc(Nc2c(-c3cccnc3)nc3cc(C)ccn23)cc1 | 33.0* | 3.9
O=C(Nc1cc(C(F)(F)F)cc(C(F)(F)F)c1)c1c(F)cccc1Cl | 32.7* | 13.7
O=C(CC1(O)CCCCC1)N1CCCC1c1ccnc(=O)[nH]1 (configuration not stated) | -22.5 | -11.7
Cc1ccc(S(=O)(=O)N2CCCCC2)cc1NC(=O)CN1C(=O)CN(C)C1=O | -12.3 | -4.0
CC1=C(c2ccc(C)c(C)c2)S(=O)(=O)N=C1N1CCC(NC(=O)C2CCOC2)CC1 (configuration not stated) | 3.4 | 11.9
COc1ccc(C(=O)Nc2ccc3c(c2)CN(C(=O)c2ccco2)CC3)c(OC)c1OC | 14.0 | -12.6
O=C1N(Cc2ccc(F)cc2)CCN1c1ccc(C(F)(F)F)cn1 | 65.1* | 18.2
COc1ccc(NC(=O)NC(COC(=O)Nc2ccc(OC)cc2)c2ccccc2)cc1 (configuration not stated) | 32.9* | 29.5
Cc1ccc(-n2c(=O)[nH]c3c(C(N)=O)nc(-c4ccccn4)nc32)cc1 | -28.0 | -36.9
O=C(Nc1ccc(N2CCN(Cc3ccccc3)C2=O)nc1)c1ccncc1 | 11.4 | 2.4
CN(C)CC1(O)CCCN(C(=O)c2c3c(c[nH]c2=O)CCCC3)CC1 (configuration not stated) | 13.9 | 3.5
CCOc1ccc(CCNC(=O)c2cccc3c2C(=O)N(CCOC)C3)cc1OCC | 52.7* | -1.1
COC(=O)c1ccc(Cn2cnc3ccc(Br)cc3c2=O)o1 | 79.9* | 2.2
O=C(Nc1ccc2c(c1)OCCO2)c1ccc(N2CCCC2=O)cc1 | 44.8* | 14.6
O=C(Nc1ccc(Oc2ccccc2)cc1)c1c(F)cccc1Cl | 27.5 | 8.0
O=C(NCCC1=CCCCC1)c1cccc(Nc2nc3ccccc3n3cnnc23)c1 | 8.6 | 16.1
COc1ccc(CN2CCc3oc(C)c(C(=O)NCc4cccnc4)c3C2)cc1 | -51.3 | -42.5
CC(C)(C)c1ccc(Cn2nnc3c(=O)[nH]c(C4CCN(S(=O)(=O)c5ccc(S(=O)(=O)NC6CC6)cc5)CC4)nc32)cc1 | 31.7* | 11.4
O=C(NCc1cccnc1)c1ccc(Cn2cnc3ccccc3c2=O)o1 | 22.9 | 15.5
COc1ccccc1-c1nc(Cn2cnc3ccccc3c2=O)no1 | -4.3 | -8.3
Cc1ccccc1-c1nc(Cn2ccnc2C)no1 | 32.4* | 2.0
O=C(NCc1ccc2c(c1)OCO2)c1cc2ccccc2s1 | 41.5* | 21.9
COc1ccc(C(=O)Nc2sc3c(c2C(=O)NCc2cccnc2)CCCC3)cc1 | 26.5 | 40.2*
O=C(NCCCN1CCCC1=O)c1cnn2c(C(F)(F)F)cc(-c3ccccc3)nc12 | 2.0 | 5.4
SMILES | USP28 inh | OTUD3 block
CC(C)(C)c1ccc(C2CC(=O)C3=C(C2)Nc2ccccc2N(C(=O)CCC(=O)O)C3c2cccc([N+](=O)[O-])c2)cc1 (configuration not stated) | 3.2 | -13.2
O=C(COc1ccccc1)Nc1ccc2c(c1)CN(C(=O)c1ccco1)CC2 | 26.2 | -5.6
CCOc1ncccc1C(=O)N1CCN(c2ccc(CN3CCC(N(C)C)CC3)cn2)CC1 | -21.3 | -9.0
O=C(Nc1nccn(-c2cccc(F)c2)c1=O)c1ccccn1 | 71.7* | 13.9
Cc1cc(C)c2oc(C(=O)NCC(c3ccco3)N3CCCC3)cc(=O)c2c1 (configuration not stated) | 1.8 | -0.2
CCOC(=O)c1cccc(NC(=O)c2ccc(S(=O)(=O)N3CCN(C)CC3)cc2)c1 | 30.7* | -1.1
Cc1nc(-c2ccc(C)c(S(=O)(=O)Nc3ccccc3F)c2)cs1 | 10.0 | 4.0
COc1ccc(-c2nonc2NC(=O)Cc2ccccc2)cc1 | -25.6 | 4.3
Cc1cccc(-c2nc3c4cnn(-c5cccc(Cl)c5)c4ncn3n2)c1 | 6.4 | 10.5
COc1ccc(CCNC(=O)c2c(N)n(-c3cccc(Cl)c3)c3nc4ccccc4nc23)cc1 | -21.8 | -29.3
COc1ccc(CCNC(=O)C2CCCN(S(=O)(=O)N3CCC(C)CC3)C2)c(OC)c1 (configuration not stated) | 10.4 | 14.4
O=C1COc2ccc(NC(=O)N3CCN(C(c4ccccc4)c4ccccc4)CC3)cc2N1 | 2.8 | -3.4
COC(=O)c1ccc(Cn2cnc3ccc(F)cc3c2=O)o1 | 86.6* | 4.6
CCn1cc2c(n1)c(=O)n(Cc1ccc(C)cc1)c(=O)n2CC(=O)Nc1ccc(F)cc1 | 17.8 | 15.9
O=C(c1ccc2cc[nH]c2c1)N1CCC(Nc2cccnc2)C1 (configuration not stated) | -14.1 | 55.0*
O=C(NC1CC1)c1cccn1Cc1noc(-c2ccc(Cl)cc2)n1 | 4.6 | 5.7
O=C1N(Cc2ccc(F)cc2)CCN1c1ccc2c(c1)CCC2 | 51.9* | 26.5
CCOc1ccc(C(=O)NCc2noc(-c3ccco3)n2)cc1 | -8.1 | -10.1
c1ccc(CSc2ccc3nnc(-c4ccccn4)n3n2)nc1 | -1.6 | 2.7
COc1ccc(Cn2c(=O)sc3ccccc3c2=O)cc1 | 44.4* | 12.1
C=C1O[C@](CO)(n2cnc3c(N)ncnc32)[C@@H](O)[C@H]1O | -9.2 | -3.3
CC(=O)N1CCOc2ccc(S(=O)(=O)Nc3ccccc3F)cc21 | 3.0 | 10.1
O=C(Nc1ccc2c(c1)OCO2)c1cncc(NS(=O)(=O)c2ccc3c(c2)OCCO3)c1 | -47.1 | -50.0
COc1ccc(C(=O)Nc2cccc(N3CCCCC3=O)c2)cc1 | 9.8 | 2.2
O=[N+]([O-])c1cccc(CSc2nnc(/C=C/c3ccccc3)o2)c1 | 57.5* | 11.6
SMILES | USP28 inh | OTUD3 block
Cc1c(C(=O)Nc2ccc(F)cc2)nnn1-c1cccc2c1CCN(c1cnccn1)C2 | -5.0 | -12.2
COc1ccc(CCNC(=O)Cn2cncn2)cc1OC | -7.7 | -2.3
CNC(=O)C1CN(C(=O)c2ccccc2C)CC12CCCC2 (configuration not stated) | 7.7 | 8.7
O=C(Cn1cccc(S(=O)(=O)N2CCCCCC2)c1=O)Nc1ccc(F)cc1 | -18.1 | -71.9
COc1ccc(OCC(O)CNC(=O)Nc2ccc(F)cc2)cc1 (configuration not stated) | 16.6 | 12.4
COc1ccc(S(=O)(=O)NC(C(=O)O)c2cccs2)cc1 (configuration not stated) | 6.8 | 12.2
O=S(=O)(Nc1cnc(N2CCCC2)nc1)c1ccccc1Cl | -10.1 | -9.4
COc1cc(NC(=O)c2cc(-c3ccncc3)n(-c3ccccc3)n2)cc(OC)c1 | 39.5* | 12.5
C[C@@H]1CCC2(C)CC[C@]3(C)C(=CCC4[C@@]5(C)CCC(O)C(C)(C)C5CC[C@]43C)C2[C@H]1C (some centres not stated) | 9.9 | 5.9
Cc1nccn1Cc1nc(-c2ccccc2)no1 | 17.5 | 3.2
Cc1ccccc1CNS(=O)(=O)c1ccc2onc(C(=O)N3CCOCC3)c2c1 | -0.9 | -5.9
